From PubChem BioAssay
Values joined by “and” are separate entries in the source; they are usually repeats but may differ in a detail not shown here. Equal values may be shown once. Records with an inconclusive call do not appear. Active and inactive are the calls of the source. Unless noted, the rule behind the calls is not given here. Where a SMILES comes first, the peptide text is derived from it. The star is where a group is joined. Cbz = O=C(OCc1ccccc1)*

Legend:
[1] = system: Aerobactin synthetase IucA (Klebsiella pneumoniae, hypervirulent); assay: biochemical IucA inhibition screen of LOPAC library by absorbance (AID 1346212); details: IucA enzyme assay, absorbance (OD) readout; stronger effect = lower value;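 tested at 8 µM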;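 note: 100% = no compound wells and 0% = no enzyme wells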
[2] = compounds altering circadian rhythm period length – cell-based, LOPAC library, luminescence reporter (AID 2774); details: circadian reporter cells, at 7 µM, actives lie on both sides;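 note: values are relative to mean of DMSO wells on each plate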
[3] = system: Hepatitis C virus NS3 helicase; assay: blockers of NS3h binding to ssDNA – biochemical, fluorescence polarization, LOPAC1280 library, primary screen (AID 687035; in the data active = inhibition above about 37%); details: Purified HCV NS3 helicase, Cy5-dT15 ssDNA binding fluorescence polarization; stronger effect = higher value; concentration not given here
[4] = compounds altering Cy5-DNA-NS3h complex signal – biochemical, LOPAC1280, artefact control for HCV NS3 helicase inhibitor project (AID 687037); details: Cy5-DNA-NS3h complex fluorescence interference counterscreen
[5] = viability loss with induced miR-34 in A549 – imaging, A549 dox-inducible miR-34, nuclei and caspase counts, primary screen (AID 1347080;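 active = compounds whose cell count with miR-34 switched on is under 0.7 times the count with it off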); details: A549 miR-34 inducible, Hoechst nuclei count, 48 h
[6] = blockers of cellular phospholipid synthesis – cell-based, LOPAC library, screen 4, primary screen (AID 1347384); details: animal cells, phospholipid biosynthesis inhibition screen; at 10 µM
[7] = galactose survival enhancers in mitochondrial complex I cybrids – cell-based, galactose medium, ATP luminescence, primary screen (AID 1645843;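 active = z-score of at least 1.8 in each of two replicates, scored against plate mean and spread of sample wells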;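 note: positive z means more ATP and so rescue of galactose-driven cybrid death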); details: complex I mutant cybrid cells, 72 h, stronger effect = higher value
[8] = MELAS cybrid and Rieske KO viability enhancers – cell-based, MELAS cybrids, Rieske KO mouse fibroblasts, CellTiter-Glo, primary screen (AID 1508586;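 active = mean z-score across replicates of 1.96 or higher in either the MELAS or the Rieske mutant cell line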;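 note: z relative to plate mean and SD of compound and empty wells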); details: low glucose
[9] = P. berghei load reduction in hepatocytes – cell-based, HepG2, luciferase luminescence, HepG2 viability, primary screen (AID 624349; in the data active = parasite load remaining mostly below about 12%, no sharp cut-off; inactive = mostly above about 10%;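 note: 100% = mean of DMSO negative control wells on the same plate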); details: P. berghei liver stage in HepG2, luciferase luminescence, concentration not given here; parasite load remaining: stronger effect = lower value; viability: measured here: HepG2 viability without parasites
[10] = viability loss in pontine glioma line – cell-based, SU-DIPG-XIII, MIPE4.0, CellTiter-Glo, qHTS, dose response (AID 1347061; cut-off not given, nearly all actives have AC50 up to about 37 µM;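 note: cells exposed to compound for 48 hours before readout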); details: CellTiter-Glo ATP luminescence
[11] = viability loss in pontine glioma line – cell-based, JHH-DIPG-1, MIPE4.0, CellTiter-Glo, qHTS, dose response (AID 1347062; cut-off not given, nearly all actives have AC50 up to about 27 µM); details: JHH-DIPG-1 viability, CellTiter-Glo ATP luminescence
[12] = viability loss in pontine glioma line – cell-based, SU-DIPG-IV, MIPE4.0, CellTiter-Glo, qHTS, dose response (AID 1347063; cut-off not given, nearly all actives have AC50 up to about 30 µM;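 note: compound exposure lasted 48 hours before the viability readout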); details: CellTiter-Glo ATP luminescence
[13] = growth inhibition of DIPG cells – cell-based, MIPE4.0 library, CellTiter-Glo luminescence, qHTS (AID 1347066; cut-off not given, nearly all actives have AC50 up to about 30 µM;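 note: cells exposed to compound for 48 hours before readout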); details: SU-DIPG-VI viability, CellTiter-Glo ATP luminescence
[14] = compounds altering viability of human ES cells (AID 493140); details: human embryonic stem cell survival screen; stronger effect = higher value;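 note: cells exposed to compounds for four days before counting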
[15] = chitosan synthesis blockers in C. neoformans – flow cytometry, Cibacron Brilliant Red staining (AID 1347148); details: Cryptococcus neoformans chitosan, stronger effect = lower value; at 10 µM unless noted;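 note: compound exposure lasted three days at 37 degrees C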
[16] = measured here: relative caspase fold change +Dox/-Dox
[17] = measured here: total cells with miR-34 induction, stronger effect = lower value
[18] = measured here: total cells without miR-34 induction

Which remaining activity [1] does the source give for `CC(C)[C@H](NC(=O)OCc1ccccc1)C(=O)N[C@H](C=O)Cc1ccccc1` (Cbz-Val-Phe-aldehyde) here?
Its remaining activity is 106% (inactive).

Which results are given for `CC(C)Oc1cccnc1N(C)C1CCN(Cc2ccccc2)CC1`?
period change [2]: 0.225 h (inactive); inhibition [3]: -3% (inactive); fluorescence ratio (interference) [4]: 1 (inactive); remaining activity [1]: 99.8% (inactive); fold change ([5]; stronger effect = lower value): 0.905 (inactive); fold change [5, 16]: 1.08; cell count [5, 17]: 8620; cell count [5, 18]: 9520; outcome [6]: inactive; z-score [7]: -0.4 (inactive)

Which period change [2] does the source give for `CC(=O)NBr` here?
The period change was 0.03 h (inactive).

And the inhibition [3]?
Its inhibition is -1% (inactive).

What about the fluorescence ratio (interference) [4] of the same compound?
The fluorescence ratio (interference) was 0.9 (inactive).

And the remaining activity [1]?
Its remaining activity is 100% (inactive).

And the fold change ([5]; stronger effect = lower value)?
The fold change was 1.03 (inactive).

And the fold change [5, 16]?
The fold change was 2.31.

What about the cell count [5, 17] of the same compound?
The cell count was 10500.

What about the cell count [5, 18] of the same compound?
Its cell count is 10100.

What about the outcome [6] of the same compound?
Its outcome is “inactive”.

What about the z-score [7] of the same compound?
The z-score was 0.61 (inactive).

For `C/C(=C\c1ccc(C(=O)O)cc1)c1ccc2c(c1)C(C)(C)CCC2(C)C`, which remaining activity [1] is on record?
Its remaining activity is 97.8% (inactive).

What does the source list for `Oc1ccc2c3c1O[C@H]1c4oc5ccccc5c4C[C@@]4(O)C(C2)N(CC2CC2)CCC314` (stereo not given in full)?
period change [2]: 0.13 h (inactive); inhibition [3]: -1% (inactive); fluorescence ratio (interference) [4]: 1 (inactive); remaining activity [1]: 97.5% (inactive); fold change ([5]; stronger effect = lower value): 1.1 (inactive); fold change [5, 16]: 0.785; cell count [5, 17]: 10600; cell count [5, 18]: 9610; outcome [6]: inactive; z-score [7]: -0.595 (inactive)

Which period change [2] does the source give for `NCCc1ccc(S(=O)(=O)F)cc1` here?
The period change was -0.1 h (inactive).

And the inhibition [3]?
The inhibition was -2% (inactive).

What about the fluorescence ratio (interference) [4] of the same compound?
Its fluorescence ratio (interference) is 0.9 (inactive).

And the remaining activity [1]?
The remaining activity was 99.4% (inactive).

What about the fold change ([5]; stronger effect = lower value) of the same compound?
The fold change was 1.01 (inactive) and 0.94 (inactive).

What about the fold change [5, 16] of the same compound?
The fold change was 0.956 and 0.406.

What about the cell count [5, 17] of the same compound?
Its cell count is 10400 and 7770.

What about the cell count [5, 18] of the same compound?
The cell count was 10400 and 8270.

And the outcome [6]?
The outcome was “inactive”.

What about the z-score ([8]; MELAS cybrid survival, CellTiter-Glo 48 h, stronger effect = higher value) of the same compound?
Its z-score is -0.305 (inactive).

What about the z-score ([8]; Rieske KO mouse fibroblast survival, CellTiter-Glo 72 h) of the same compound?
The z-score was -1.62.

What about the z-score [7] of the same compound?
Its z-score is 0.125 (inactive).

Which period change [2] does the source give for `CC12NC(Cc3ccccc31)c1ccccc12` (stereo not given) here?
The period change was 0.25 h (inactive).

And the parasite load remaining [9]?
Its parasite load remaining is 63.2% (inactive).

What about the viability [9] of the same compound?
The viability was 167%.

What about the inhibition [3] of the same compound?
The inhibition was -3% (inactive).

And the fluorescence ratio (interference) [4]?
The fluorescence ratio (interference) was 0.9 (inactive).

And the remaining activity [1]?
Its remaining activity is 120% (inactive).

And the fold change ([5]; stronger effect = lower value)?
Its fold change is 1.01 (inactive) and 0.879 (inactive).

What about the fold change [5, 16] of the same compound?
The fold change was 1.28 and 2.22.

What about the cell count [5, 17] of the same compound?
Its cell count is 10300 and 11700.

And the cell count [5, 18]?
Its cell count is 10100 and 13300.

What about the outcome [6] of the same compound?
Its outcome is “inactive”.

What about the z-score [7] of the same compound?
Its z-score is -0.15 (inactive).

Which results are given for `CC(C)NC(C)Cc1ccc(I)cc1` (stereo not given)?
period change [2]: 0.04 h (inactive); inhibition [3]: -1% (inactive); fluorescence ratio (interference) [4]: 1 (inactive); remaining activity [1]: 108% (inactive); fold change ([5]; stronger effect = lower value): 1.08 (inactive); fold change [5, 16]: 0.905; cell count [5, 17]: 10800; cell count [5, 18]: 10000; outcome [6]: inactive; z-score [7]: -0.22 (inactive)

Which results are given for `CN(C(=O)Cc1ccc(Cl)c(Cl)c1)C(CN1CCCC1)c1cccc(OCC(=O)O)c1` (stereo not given)?
period change [2]: -0.06 h (inactive); inhibition [3]: -4% (inactive); fluorescence ratio (interference) [4]: 1 (inactive); remaining activity [1]: 103% (inactive); fold change ([5]; stronger effect = lower value): 1.05 (inactive); fold change [5, 16]: 1.11; cell count [5, 17]: 10700; cell count [5, 18]: 10200; outcome [6]: inactive; z-score [7]: 0.31 (inactive)

With `Cc1nc(-c2ccc(-c3ccc(C(=O)N4CCc5cc6c(cc54)C4(CCN(C)CC4)CO6)cc3)c(C)c2)no1` as the compound, how does the period change [2] read?
Its period change is 0.165 h (inactive).

What about the remaining activity [1] of the same compound?
The remaining activity was 96.4% (inactive).

And the outcome [10]?
Its outcome is “inactive”.

What about the outcome [11] of the same compound?
Its outcome is “inactive”.

And the outcome [12]?
Its outcome is “inactive”.

And the outcome [13]?
Its outcome is “inactive”.

Which period change [2] does the source give for `N#CC(C#N)=Cc1ccc([N+](=O)[O-])c(O)c1` here?
The period change was -0.02 h (inactive).

What about the survival [14] of the same compound?
The survival was 124 (inactive).

What about the remaining activity [1] of the same compound?
Its remaining activity is 80.4% (inactive).

What about the fold change ([5]; stronger effect = lower value) of the same compound?
The fold change was 0.901 (inactive) and 1.08 (inactive).

What about the fold change [5, 16] of the same compound?
Its fold change is 1.46 and 1.27.

And the cell count [5, 17]?
The cell count was 4360 and 6240.

What about the cell count [5, 18] of the same compound?
Its cell count is 4840 and 5770.

And the fold fluorescence [15]?
Its fold fluorescence is 5.5 [at 232.4 µM] (inactive).
